Source: PubChem BioAssay (NCATS)
Where “and” joins values, the source holds several entries; their conditions need not be identical. Identical values can stand only once. Results filed as inconclusive are left out. Calls of active or inactive are those of the source. Unless noted, calls follow the shape of the dose curve; as a rule, active = well fitted curve in either direction with a large enough effect (not every such curve was filed as active); inconclusive = small, poorly fitted or top-dose-only effect, or another doubt; inactive = flat fitted curve, though single readings scatter.

Columns and labels:
[1] = molecular target: Lysosomal acid glucosylceramidase (Homo sapiens) (UniProt P04062); experiment: Glucocerebrosidase-p2 (AID 348; in the data active = potency below about 10 µM; also: potency is read from the fitted curve at half-maximal effect); conditions: purified GBA, blue fluorogenic substrate, 40 min
How it was run: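 Compounds titrated from 0.6 nM upwards against 0.2 nM enzyme in pH 5.9 citric acid/KH2PO4, taurocholate, tween-20; blue fluorogenic substrate 80 uM, 40 min room temperature, stopped and read Ex 365/Em 440 for AC50.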

[2] = NFAT Signaling Pathway (AID 444); conditions: Jurkat NFAT-bla M1, carbachol, beta-lactamase ratio, 5 h;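 also: carbachol stimulus at about its EC50 of 1 µM final; % is scaled to controls: 0 for no effect and ±100 for the full control effect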
How it was run: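 Jurkat cells with NFAT-driven β-lactamase reporter and co-expressed M1 receptor, stimulated with carbachol (final 1 uM, ~EC50), compound titration, 5 h at 37 °C. CCF4 loaded 1 h at RT; 460/530 nm ratio gave %activity and AC50.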

[3] = Stat Signaling Pathway (AID 446); conditions: ME-180 SIE beta-lactamase reporter, IL-6 stimulated, 5 h;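 also: ME-180 cervical cancer cells given 40 pM IL-6 alongside compound; SIE-controlled beta-lactamase reporter measured as 460/530 nm FRET emission ratio; % is scaled to controls: 0 for no effect and ±100 for the full control effect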
How it was run: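 IL-6/STAT signaling read in ME-180 cells via an SIE beta-lactamase reporter. Stimulus was 40 pM IL-6 (its AC50) for 5 hrs, so both activation and inhibition register.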

[4] = molecular target: Glucocorticoid receptor (Homo sapiens) (UniProt P04150); experiment: GR-GFP Redistribution (AID 450;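 active = compounds whose dose series gives a full or clear partial fitted curve of increased nuclear translocation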; also: potency is read from the fitted curve at half-maximal effect); conditions: U2OS GR-GFP nuclear translocation, laser cytometry, 2 h
[5] = molecular target: Glucocorticoid receptor (Homo sapiens) (UniProt P04150); experiment: GR-EFC Redistribution (AID 451; calls by dose curve; also: potency is read from the fitted curve at half-maximal effect); conditions: CHO-K1 GR-EFC translocation, beta-gal luminescence, 2 h
How it was run: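 CHO-K1 cells expressing nuclear EA and GR-ED fragments of b-gal; compounds titrated up to 46 uM final, 2 h at 37 C. GR nuclear translocation read as complemented b-gal luminescence after 1 h RT detection.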

[6] = molecular target: Mitogen-activated protein kinase 10 (Mus musculus) (UniProt Q61831); experiment: JNK3 AlphaScreen Assay (AID 530); conditions: JNK3 lysate, c-Jun phosphorylation; series mostly up to 57.1 µM;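 also: kinase came from lysate of stimulated human HepG2 cells; signal reports phosphorylation of biotinylated GST-cJun 1-79 at Ser73 with 10 µM ATP; % is scaled to controls: 0 for no effect and ±100 for the full control effect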
How it was run: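 qHTS format: compounds tested as titrations against IL-1beta/TNF-alpha-activated HepG2 lysate JNK3 with biotin-GST-cJun substrate and 10 uM ATP at room temperature. Loss of anti-phospho-cJun AlphaScreen signal indicates inhibition.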

[7] = qHTS Assay for Lipid Storage Modulators (AID 1519; calls by dose curve); conditions: Drosophila S3 cells, BODIPY lipid droplet/cell ratio, laser cytometry, cells loaded with oleic acid
How it was run: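 Cells seeded at 5,000 per well were treated with compounds over a concentration series and loaded with oleic acid (400 uM, as added). Lipid droplet fluorescence (488 nm excitation, 500-530 nm channel) was read by laser-scanning cytometry and normalized to 20 uM Triacsin C.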

[8] = AP1 Signaling Pathway (AID 357); conditions: ME-180 (cervical carcinoma) AP-1-bla reporter, EGF-induced, beta-lactamase ratio, 5 h; also: % is scaled to controls: 0 for no effect and ±100 for the full control effect
How it was run: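 AP-1-bla ME-180 cells with beta-lactamase reporter under AP-1 response element, stimulated with EC50 EGF; compounds titrated, 5 hours at 37 degrees Celsius. CCF4 read at 460/530 nm ratio; positive and negative modulators judged by AC50.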

[9] = molecular target: Cytochrome P450 1A2 (Homo sapiens) (UniProt P05177); experiment: p450-cyp1a2 (AID 410; calls by dose curve; also: potency is read from the fitted curve at half-maximal effect;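 as to activity change, negative = inhibition: -100% = full effect of reference inhibitor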); conditions: recombinant CYP1A2, luciferin-ME demethylation, luminescence; series mostly up to 57 µM
How it was run: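 Inhibition was calculated relative to 57 uM furafylline (full inhibition). The reaction used human CYP1A2 at 20nM with Luciferin-ME at its Km, 100uM, driven by an NADPH-regenerating system for 60 min at room temperature.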

[10] = molecular target: 3',5'-cyclic-AMP phosphodiesterase 4B (Homo sapiens) (UniProt Q07343); experiment: qHTS Assay for Inhibitors of PDE-IV (AID 607; active = well fitted activation curve with a large enough effect in the main read-out, with a control signal flat, not every such curve was filed as active; also: % of control where 0% means no effect); conditions: HEK293 ACTOne CNG channel cells, membrane potential fluorescence; series mostly up to 22.9 µM
How it was run: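 Live HEK293 cells with a modified cyclic nucleotide-gated (CNG) channel report intracellular cAMP via membrane-potential dye fluorescence (ex 535/em 590 nm). Endogenous PDE-IV was targeted. Compounds were tested at up to 22.9 uM final; RO 20-1724 100 uM served as control.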

[11] = molecular target: Ubiquitin carboxyl-terminal hydrolase 1 (Homo sapiens) (UniProt O94782); experiment: Inhibitors of USP1/UAF1: Pilot qHTS (AID 504865; active = well fitted curve in the direction sought with a large enough effect; an effect the other way counts as inactive or inconclusive;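 also: rhodamine fluorescence freed from ubiquitin-rhodamine substrate followed over time; top concentration of the series differs between compounds; % is scaled to controls: 0 for no effect and ±100 for the full control effect; nearly all actives have a fitted effect of over 35% in size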); conditions: purified USP1/UAF1, Ub-rhodamine cleavage fluorescence; series mostly up to 54.9 µM
How it was run: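 USP1/UAF1 complex at 1 nM preincubated 15 min at room temperature with compound, then Ub-Rho substrate added at 150 nM final. Fluorescence (480/540 nm) read kinetically in 50 mM HEPES pH 7.8, 0.5 mM EDTA, 1 mM TCEP, 0.1 mg/ml BSA, 0.01% Tween-20.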

[12] = molecular target: Pyruvate kinase (Leishmania mexicana) (UniProt Q27686); experiment: qHTS Validation Assay for Inhibitors of Leishmania Mexicana Pyruvate Kinase (AID 945; active = well fitted curve in the direction sought with a large enough effect; an effect the other way counts as inactive or inconclusive;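 also: 0% = DMSO only neutral control wells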); conditions: purified L. mexicana pyruvate kinase, enzyme activity, E451W mutant enzyme; series mostly up to 57.5 µM
How it was run: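 Eight-point qHTS titrations in triplicate, data normalized to DMSO neutral control. Reaction: 0.2 nM LmPYK E451W mutant, 0.5 mM PEP, 0.1 mM ADP, 7 mM MgCl2, pH 7.2, one hour at room temperature; luminescent ATP detection.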

[13] = molecular target: Pyruvate kinase PKM (Homo sapiens) (UniProt P14618); experiment: qHTS Assay for Activators of Human Muscle Pyruvate Kinase (AID 954; active = well fitted curve in the direction sought with a large enough effect, not every such curve was filed as active;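 also: 0% = uninhibited enzyme and -100% = no enzyme or full thiadiazolimine inhibition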); conditions: purified human muscle pyruvate kinase, luciferase-coupled luminescence, 1 h; series mostly up to 57.5 µM
How it was run: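 Enzyme was run at intermediate activity so both inhibitors and activators could be detected. ATP formed from ADP and PEP by 0.1 nM human PKM2 during a 1 h room-temperature incubation was quantified by coupled luciferase luminescence.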

[14] = molecular target: Alpha-galactosidase A (Homo sapiens) (UniProt P06280); experiment: Counterscreen for Glucocerebrosidase Inhibitors: qHTS Assay for Human alpha-Galactosidase at pH 4.5 (AID 992; active = well fitted curve in the direction sought with a large enough effect; an effect the other way counts as inactive or inconclusive; also: 0% is about no effect); conditions: purified enzyme, fluorogenic substrate; series mostly up to 76.9 µM
How it was run: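 Read-out is 4-methylumbelliferone fluorescence (365 nm excitation, 440 nm emission) after a pH 10 NaOH/glycine stop. Reactions held 2 nM enzyme and 80 uM substrate at pH 4.5 for 20 min at room temperature.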

[15] = molecular target: alpha-glucosidase (Oryza sativa, rice) (UniProt Q653V4); experiment: Counterscreen for Glucocerebrosidase Inhibitors: qHTS Assay for Rice alpha-Glucosidase at pH 5.0 (AID 997; active = well fitted curve in the direction sought with a large enough effect; an effect the other way counts as inactive or inconclusive;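 also: 0% = full activity with enzyme and -100% = basal without enzyme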); conditions: rice alpha-glucosidase enzyme activity; series mostly up to 76.9 µM
How it was run: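 Rice alpha-glucosidase (4 nM final) with 400 uM 4-methylumbelliferyl-alpha-D-glucopyranoside in citrate buffer pH 5.0, 20 min at room temperature, stopped at pH 10; fluorescence 365/440 nm, compounds 0.7 nM–77 uM, AC50 from Hill fits.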

[16] = molecular target: ATP-dependent 6-phosphofructokinase (Trypanosoma brucei brucei) (UniProt O15648); experiment: qHTS Assay to Find Inhibitors of T. brucei phosphofructokinase: hit validation (AID 492961; active = well fitted curve in the direction sought with a large enough effect; an effect the other way counts as inactive or inconclusive); conditions: T. brucei PFK, ADP-Glo luminescence; series mostly up to 24.3 µM
How it was run: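 Inhibition of parasite PFK is measured as reduced ADP formation, quantified via luciferase after ATP depletion. Assay used 0.1 mM ATP, 0.5 mM F6P, 1.25 nM enzyme, 45 min incubation.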

[17] = molecular target: Luciferin 4-monooxygenase (Photinus pyralis) (UniProt P08659); experiment: Biochemical firefly luciferase enzyme assay for NPC (AID 624030; active = well fitted curve in the direction sought with a large enough effect; an effect the other way counts as inactive or inconclusive;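 also: purified P. pyralis luciferase at 10 nM with luciferin and ATP substrate; 0% = DMSO and -100% = full luciferase inhibition by PTC124 control; nearly all actives have a fitted effect of over 70% in size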); conditions: purified P. pyralis luciferase, luminescence, 5 min; series mostly up to 58.6 µM
How it was run: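 Purified P. pyralis luciferase at 10 nM in 50 mM Tris Acetate (final), luminescence read within 5 minutes of enzyme addition to compounds. Activity normalised to PTC124 versus DMSO; concentration-response curves classed by r2, magnitude and activity.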

[18] = qHTS profiling for inhibitors of Plasmodium falciparum proliferation (AID 504749; active = well fitted curve in the direction sought with a large enough effect; an effect the other way counts as inactive or inconclusive;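 also: 0% = DMSO vehicle and full inhibition = artemisinin control; nearly all actives have a fitted effect of over 60% in size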); conditions: P. falciparum in erythrocytes, SYBR Green DNA, 72 h
How it was run: (§1)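 Readout was DNA-dye fluorescence from lysed cultures, ex 485/em 535 nm. Parasitized red cells had grown 72 h with compound; data scaled between 0.29 uM artemisinin and DMSO wells and corrected using vehicle-only plates.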

[19] = tested on: AS120; experiment: as above; conditions: P. falciparum in erythrocytes, SYBR Green DNA, 72 h; series mostly up to 28.7 µM
How it was run: as §1

[20] = tested on: CP250; experiment: as above; conditions: P. falciparum in erythrocytes, SYBR Green DNA, 72 h; series mostly up to 12.8 µM
How it was run: as §1

[21] = at 7.69 µM (top of the series) unless noted
[22] = measured here: cell count channel max response
[23] = measured here: lipid channel max response

Sequence of Glucocorticoid receptor (Homo sapiens) (P04150 whole entry, looked up, the tested form may be a part): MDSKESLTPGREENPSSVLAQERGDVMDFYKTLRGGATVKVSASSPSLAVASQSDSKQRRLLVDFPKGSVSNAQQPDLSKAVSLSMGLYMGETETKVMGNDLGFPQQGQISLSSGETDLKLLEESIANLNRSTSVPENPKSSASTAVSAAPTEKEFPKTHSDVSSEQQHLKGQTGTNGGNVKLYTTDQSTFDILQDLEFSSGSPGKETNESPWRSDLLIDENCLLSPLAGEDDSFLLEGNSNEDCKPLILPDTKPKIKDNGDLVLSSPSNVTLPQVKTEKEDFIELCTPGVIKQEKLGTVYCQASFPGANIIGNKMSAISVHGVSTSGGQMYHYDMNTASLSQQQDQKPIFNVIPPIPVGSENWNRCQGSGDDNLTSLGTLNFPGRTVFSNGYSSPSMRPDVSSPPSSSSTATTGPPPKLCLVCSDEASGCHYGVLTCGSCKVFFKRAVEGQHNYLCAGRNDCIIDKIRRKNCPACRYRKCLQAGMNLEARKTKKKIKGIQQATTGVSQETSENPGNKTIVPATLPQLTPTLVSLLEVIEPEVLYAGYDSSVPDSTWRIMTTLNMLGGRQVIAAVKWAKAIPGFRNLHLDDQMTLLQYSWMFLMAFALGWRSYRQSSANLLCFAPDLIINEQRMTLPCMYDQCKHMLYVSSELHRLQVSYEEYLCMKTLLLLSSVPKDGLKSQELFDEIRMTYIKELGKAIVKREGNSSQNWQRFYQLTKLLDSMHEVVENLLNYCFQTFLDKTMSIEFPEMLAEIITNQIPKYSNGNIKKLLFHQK
Sequence of Cytochrome P450 1A2 (Homo sapiens) (P05177 whole entry, looked up): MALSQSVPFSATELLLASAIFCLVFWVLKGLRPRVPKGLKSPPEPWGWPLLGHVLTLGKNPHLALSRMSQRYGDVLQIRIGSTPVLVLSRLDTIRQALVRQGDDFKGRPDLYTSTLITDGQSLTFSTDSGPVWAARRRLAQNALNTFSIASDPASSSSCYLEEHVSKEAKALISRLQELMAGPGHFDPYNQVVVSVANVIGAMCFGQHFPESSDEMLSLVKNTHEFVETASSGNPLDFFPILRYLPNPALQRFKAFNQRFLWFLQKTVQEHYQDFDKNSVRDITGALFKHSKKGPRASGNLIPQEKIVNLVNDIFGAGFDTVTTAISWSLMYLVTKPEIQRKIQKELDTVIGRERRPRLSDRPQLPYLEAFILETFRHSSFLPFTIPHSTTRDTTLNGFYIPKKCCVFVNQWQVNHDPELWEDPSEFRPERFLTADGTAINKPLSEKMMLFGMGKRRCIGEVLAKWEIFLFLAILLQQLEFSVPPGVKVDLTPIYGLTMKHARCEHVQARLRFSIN
Sequence of 3',5'-cyclic-AMP phosphodiesterase 4B (Homo sapiens) (Q07343 whole entry, looked up): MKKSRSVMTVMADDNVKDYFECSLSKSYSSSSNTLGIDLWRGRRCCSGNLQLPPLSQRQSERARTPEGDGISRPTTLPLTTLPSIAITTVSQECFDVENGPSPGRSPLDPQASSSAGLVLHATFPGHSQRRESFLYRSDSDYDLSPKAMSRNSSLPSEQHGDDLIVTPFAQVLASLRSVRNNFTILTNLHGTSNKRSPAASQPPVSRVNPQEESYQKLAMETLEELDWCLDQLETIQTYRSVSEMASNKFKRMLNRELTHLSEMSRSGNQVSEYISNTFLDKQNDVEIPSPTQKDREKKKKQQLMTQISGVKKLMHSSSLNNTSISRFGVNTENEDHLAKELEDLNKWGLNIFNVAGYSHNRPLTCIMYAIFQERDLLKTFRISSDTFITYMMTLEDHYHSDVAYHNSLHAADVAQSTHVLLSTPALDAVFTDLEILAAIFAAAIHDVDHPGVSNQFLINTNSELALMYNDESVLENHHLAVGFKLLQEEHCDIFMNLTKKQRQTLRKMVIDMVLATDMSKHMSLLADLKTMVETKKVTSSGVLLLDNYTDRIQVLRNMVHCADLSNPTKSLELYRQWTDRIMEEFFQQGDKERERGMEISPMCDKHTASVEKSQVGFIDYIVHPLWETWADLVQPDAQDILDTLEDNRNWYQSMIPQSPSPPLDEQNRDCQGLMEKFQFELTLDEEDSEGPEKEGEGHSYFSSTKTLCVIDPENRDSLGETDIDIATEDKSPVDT
Sequence of Luciferin 4-monooxygenase (Photinus pyralis) (P08659 whole entry, looked up): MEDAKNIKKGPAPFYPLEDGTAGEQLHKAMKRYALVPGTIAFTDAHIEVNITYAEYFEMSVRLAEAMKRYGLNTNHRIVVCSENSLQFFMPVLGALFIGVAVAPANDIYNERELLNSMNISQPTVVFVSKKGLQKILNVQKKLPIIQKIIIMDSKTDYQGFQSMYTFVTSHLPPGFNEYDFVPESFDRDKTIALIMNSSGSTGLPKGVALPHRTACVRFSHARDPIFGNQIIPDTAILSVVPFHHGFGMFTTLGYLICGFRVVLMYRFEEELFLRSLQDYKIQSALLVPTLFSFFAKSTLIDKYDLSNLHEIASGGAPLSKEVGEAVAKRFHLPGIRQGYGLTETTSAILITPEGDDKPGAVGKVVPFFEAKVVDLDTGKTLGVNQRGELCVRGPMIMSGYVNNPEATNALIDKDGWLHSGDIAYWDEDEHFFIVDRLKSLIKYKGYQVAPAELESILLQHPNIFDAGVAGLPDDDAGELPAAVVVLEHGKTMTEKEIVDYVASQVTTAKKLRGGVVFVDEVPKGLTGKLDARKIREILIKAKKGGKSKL
Sequence of Pyruvate kinase PKM (Homo sapiens) (P14618 whole entry, looked up): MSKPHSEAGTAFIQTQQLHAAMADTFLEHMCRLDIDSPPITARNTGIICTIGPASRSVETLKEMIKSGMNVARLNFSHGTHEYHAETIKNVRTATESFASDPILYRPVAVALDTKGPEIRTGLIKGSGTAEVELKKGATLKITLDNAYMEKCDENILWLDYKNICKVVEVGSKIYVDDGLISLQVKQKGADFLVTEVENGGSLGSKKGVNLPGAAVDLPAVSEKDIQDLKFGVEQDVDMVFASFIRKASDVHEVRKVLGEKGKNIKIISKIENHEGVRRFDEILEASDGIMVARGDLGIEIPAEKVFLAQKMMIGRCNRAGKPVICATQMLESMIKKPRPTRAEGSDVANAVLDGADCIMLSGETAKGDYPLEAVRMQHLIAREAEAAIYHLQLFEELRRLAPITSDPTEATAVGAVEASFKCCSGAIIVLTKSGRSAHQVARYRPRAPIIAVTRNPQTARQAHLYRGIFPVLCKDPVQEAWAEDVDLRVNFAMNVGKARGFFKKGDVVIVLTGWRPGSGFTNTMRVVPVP
Sequence of Ubiquitin carboxyl-terminal hydrolase 1 (Homo sapiens) (O94782 whole entry, looked up): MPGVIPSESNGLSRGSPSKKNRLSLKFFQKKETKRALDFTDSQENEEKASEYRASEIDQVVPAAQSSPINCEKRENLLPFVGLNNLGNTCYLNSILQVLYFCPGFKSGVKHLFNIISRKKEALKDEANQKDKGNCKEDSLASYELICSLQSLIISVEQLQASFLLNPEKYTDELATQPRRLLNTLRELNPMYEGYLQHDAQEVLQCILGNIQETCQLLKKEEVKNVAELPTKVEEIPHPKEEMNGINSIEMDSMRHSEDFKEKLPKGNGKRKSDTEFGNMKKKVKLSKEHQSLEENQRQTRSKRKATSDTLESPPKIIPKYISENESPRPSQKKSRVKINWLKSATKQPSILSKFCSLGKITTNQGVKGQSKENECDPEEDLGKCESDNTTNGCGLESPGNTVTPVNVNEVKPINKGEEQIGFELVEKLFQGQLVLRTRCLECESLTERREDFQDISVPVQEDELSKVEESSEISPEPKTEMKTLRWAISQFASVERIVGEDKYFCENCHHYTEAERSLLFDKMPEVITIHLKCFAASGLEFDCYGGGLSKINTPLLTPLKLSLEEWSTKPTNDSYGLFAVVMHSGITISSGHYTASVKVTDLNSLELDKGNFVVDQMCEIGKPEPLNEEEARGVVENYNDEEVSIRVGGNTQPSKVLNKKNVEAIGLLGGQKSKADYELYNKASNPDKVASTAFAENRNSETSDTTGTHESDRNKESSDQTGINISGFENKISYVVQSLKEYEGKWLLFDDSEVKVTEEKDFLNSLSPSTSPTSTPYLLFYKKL
Sequence of Alpha-galactosidase A (Homo sapiens) (P06280 whole entry, looked up): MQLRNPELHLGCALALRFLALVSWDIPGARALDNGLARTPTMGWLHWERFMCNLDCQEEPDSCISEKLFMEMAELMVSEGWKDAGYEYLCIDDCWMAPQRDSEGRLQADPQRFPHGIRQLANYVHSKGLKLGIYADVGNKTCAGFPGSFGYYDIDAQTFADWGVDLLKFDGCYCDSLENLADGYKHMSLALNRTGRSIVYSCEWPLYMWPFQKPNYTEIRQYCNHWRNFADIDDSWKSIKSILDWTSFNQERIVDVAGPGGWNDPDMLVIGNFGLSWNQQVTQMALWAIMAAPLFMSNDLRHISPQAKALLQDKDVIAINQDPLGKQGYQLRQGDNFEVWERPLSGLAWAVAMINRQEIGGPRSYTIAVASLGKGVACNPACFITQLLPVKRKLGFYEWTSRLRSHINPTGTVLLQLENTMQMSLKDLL
Sequence of Lysosomal acid glucosylceramidase (Homo sapiens) (P04062 whole entry, looked up): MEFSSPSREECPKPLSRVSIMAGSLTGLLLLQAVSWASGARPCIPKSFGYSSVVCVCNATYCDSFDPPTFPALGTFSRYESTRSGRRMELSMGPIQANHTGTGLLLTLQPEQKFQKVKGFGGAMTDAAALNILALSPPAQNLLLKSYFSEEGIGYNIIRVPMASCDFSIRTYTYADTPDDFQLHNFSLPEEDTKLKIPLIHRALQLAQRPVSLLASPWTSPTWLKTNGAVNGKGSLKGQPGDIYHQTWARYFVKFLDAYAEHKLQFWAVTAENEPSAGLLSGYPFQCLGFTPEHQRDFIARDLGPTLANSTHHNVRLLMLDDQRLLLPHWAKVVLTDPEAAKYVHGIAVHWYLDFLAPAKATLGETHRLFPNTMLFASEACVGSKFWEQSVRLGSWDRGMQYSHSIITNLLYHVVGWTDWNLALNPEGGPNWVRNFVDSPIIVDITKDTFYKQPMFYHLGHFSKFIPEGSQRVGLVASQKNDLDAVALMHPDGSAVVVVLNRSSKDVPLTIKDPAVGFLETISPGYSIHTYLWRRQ

N#CCCn1c(=O)c(CCc2ccccc2)nc2cnc(N3CCOCC3)nc21
inactive: Potency [1] > 11.4 µM | activity change, negative = inhibition [2, 21] -3.78% | activity, negative = inhibition [3, 21] 26.7% | Potency [4] > 9.22 µM | Potency [5] > 46 µM | Potency [6] | activity change, negative = inhibition ([7]; at 57.5 µM (top of the series)) 4.17%
19.8%: max response [7, 22]
22.7%: max response [7, 23]

C[C@@]12CCC(=O)C=C1CC[C@H]1[C@H]3CC[C@](O)(C(=O)CO)[C@]3(C)CC(=O)[C@@H]12
inactive: activity change, negative = inhibition ([8]; at 17.2 µM (top of the series)) 11.7% | activity change, negative = inhibition ([8]; at 38 µM (top of the series)) -1.21% | Potency [9] | activity change, negative = inhibition ([2]; at 17.2 µM (top of the series)) -13.1% | activity change, negative = inhibition ([2]; at 38 µM (top of the series)) -9.72% | activity, negative = inhibition ([3]; at 17.2 µM (top of the series)) 8.63% | activity, negative = inhibition ([3]; at 38 µM (top of the series)) -7% | Potency [5] > 46 µM and > 20.6 µM | Potency [10] | activity change, negative = inhibition ([7]; at 25.7 µM (top of the series)) -1.59% | Potency [11]
-3.69%: max response [7, 23]
-0.115%: max response [7, 22]
active: Potency [4] 0.431 µM

COc1ccc([C@H]2Sc3ccccc3N(CCN(C)C)C(=O)[C@H]2OC(C)=O)cc1
inactive: activity change, negative = inhibition ([8]; at 17.2 µM (top of the series)) -10.4% | activity change, negative = inhibition ([8]; at 38 µM (top of the series)) -3.25% | Potency [9] | activity change, negative = inhibition ([2]; at 17.2 µM (top of the series)) -5.79% | activity change, negative = inhibition ([2]; at 38 µM (top of the series)) -3.5% | activity, negative = inhibition ([3]; at 17.2 µM (top of the series)) -1.38% | activity, negative = inhibition ([3]; at 38 µM (top of the series)) 7.22% | Potency [4] > 46 µM and > 20.6 µM | Potency [5] > 46 µM and > 20.6 µM | Potency [10] | outcome [12] | outcome [13] | outcome [14] | outcome [15] | activity change, negative = inhibition ([7]; at 25.7 µM (top of the series)) -1.07% | Potency [11]
7.03%: max response [7, 22]
9.95%: max response [7, 23]

O=C(c1cc(C(F)(F)F)cc(C(F)(F)F)c1)N1CCC2(CCCN(c3ccncc3)C2)CC1
16%: max response [7, 23]
inactive: Potency [1] > 11.4 µM | activity, negative = inhibition [3, 21] 16.9% | Potency [5] > 46 µM | Potency [6] | Potency [10] | activity change, negative = inhibition ([7]; at 57.5 µM (top of the series)) 5.04%
8.86%: max response [7, 22]

C[C@@H]1COc2c(N3CCN(C)CC3)c(F)cc3c(=O)c(C(=O)O)cn1c23
-10.5%: max response [7, 23]
inactive: activity change, negative = inhibition ([8]; at 17.2 µM (top of the series)) -1.23% | activity change, negative = inhibition ([8]; at 38 µM (top of the series)) 11.6% | Potency [9] | activity change, negative = inhibition ([2]; at 17.2 µM (top of the series)) -4.07% | activity change, negative = inhibition ([2]; at 38 µM (top of the series)) 4.93% | activity, negative = inhibition ([3]; at 17.2 µM (top of the series)) 4.46% | activity, negative = inhibition ([3]; at 38 µM (top of the series)) -5.77% | Potency [6] | Potency [10] | outcome [12] | outcome [13] | outcome [14] | outcome [15] | activity change, negative = inhibition ([7]; at 25.7 µM (top of the series)) -0.7% | outcome [16] | outcome [17] | activity, negative = inhibition ([18]; at 28.7 µM (top of the series), parasite line A) 3.1% | activity, negative = inhibition ([18]; at 28.7 µM (top of the series), parasite line B) 11.1% | Potency [19] | Potency [20]
-7.85%: max response [7, 22]

CCCN[C@@H](C)C(=O)Nc1c(C)csc1C(=O)OC
-6.57%: max response [7, 22]
inactive: activity change, negative = inhibition [8, 21] 8.34% [at 17.2 µM] | activity change, negative = inhibition [2, 21] -13.1% [at 17.2 µM] | activity, negative = inhibition [3, 21] -0.411% [at 17.2 µM] | Potency [4] > 20.6 µM | Potency [5] > 20.6 µM | Potency [6] | Potency [10] | activity change, negative = inhibition ([7]; at 25.7 µM (top of the series)) -2.12% | outcome [16] | outcome [17] | activity, negative = inhibition ([18]; at 12.8 µM (top of the series), parasite line A) 6.61% | activity, negative = inhibition ([18]; at 12.8 µM (top of the series), parasite line B) 16.5% | Potency [19] | Potency [20]
active: Potency [9] 12.6 µM
-14.2%: max response [7, 23]
